The test system of the assay is VDR:RXRa (NR concentration 270 nM, RXRa partner concentration 90 nM). Description: PBM binding z-score (relative to random genomic background probes); higher = stronger binding; sequences stand for … in GC…GCGATTGACAGCGTAGAATGAAGG
On the procedure: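 Protein-binding microarray (Agilent 4x180K custom design, double-stranded 60-nt probes: 5' GC cap, 34-nt variable region, 24-nt constant primer region; full probe sequence given). Purified or IVT nuclear receptor:RXRα heterodimers (3:1 NR:RXRα, mostly 270:90 nM) or homodimers were incubated for 1 h in PBS with 2% milk and no ligand, then detected with Alexa488 antibodies. Fluorescence from o1-orientation probes (~5 replicates averaged) was converted to z-scores against 500 random hg19 background probes. Variable regions are seed direct-repeat (DR0–DR5) sites, all their single-nucleotide variants and half-site ablations.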
The sequence TCGAGTAGGTTAGGGGCATACAGAATGGCGTCGA had a PBM binding z-score of 0.604.
AATACAGGGTCATCGTAGACCAGAGTACGCACAG came in with a PBM binding z-score of 5.04.
CGAACAAGGGCATGAGTTGATAGCAAATGCCGAT: the PBM binding z-score turned out to be 0.706.
GCTTACGAGTCAAAGGTTATAGCATGAATAGAAT gave a PBM binding z-score of 2.16.
TCTATTAGTTGACTAGGGCAACCGAAACAGCGGA gave a PBM binding z-score of 0.704.
TCGAGTAGGCTAGGGGCATTCAGAATGGCGTCGA gave a PBM binding z-score of -0.094.
CCAGACAGGTGAGAAGGTAAATCAGCCTCGATTA gave a PBM binding z-score of -0.13.
As for ATCTCTAGGTAACAAGTTCAGTGATAGAGAGGAC, the PBM binding z-score is 1.91.
In the case of ATCTCTAGGTAACCAAGGTCAGTGAATGCCGAAC, the PBM binding z-score was 3.67.
As for ACTATTAGCTGAGACGAGGGCAACCGATAGGTTG, the PBM binding z-score was found to be 0.232.
Sequence AGTCAAAGTTCATCTAGCTAACGTAAGATATGCT yielded a PBM binding z-score of 4.35.
CGAACTAGGTCATTGACAAGACAGTGAATAGTAA displayed a PBM binding z-score of 1.89.
Turning to GCAGACAGGTAAAACGCAGGTAACTCAGGGTGGC, the PBM binding z-score is -0.484.
On to CCTTACGGGTCACTCCAGGCTATAGCATCGGAGT, for which the PBM binding z-score was found to be 2.98.
The result for TTATCAAGGTGAGCTGAGGTCGTTGATCCAACTC reads 3.93; that for CGTCCAAGGTCAAAGGACAGTGAAGAGATGACGG, 3.76.
Consider ACTATTAGTTGAGACGAGGGCAAACGATAGGTTG, for which the PBM binding z-score was found to be 0.775.
The same measure for GCATATAGGTAATACAAGGTGAGAGTCCGATTGT: 0.351.
Regarding TCTTGTAGATCAGCAGATTAAGAAAGCTGGCCAA, the PBM binding z-score was determined as 0.172.
Sequence ATATGTAGGTTAGCCGGGGTCATTCAGACTAGGC displayed a PBM binding z-score of 6.67.
The sequence CCTGCAAGGTCAATGGTCAGCTAAAGCAGCTCGC displayed a PBM binding z-score of 3.76.
For ACTATTAGTTGACTTAGGACAACCGATACGACGC, the PBM binding z-score stood at 0.499.
Sequence TGAATGAGGTTATGAGATCAGGGAACGTTGCAAA displayed a PBM binding z-score of 0.987.
GCTTGTACATCAAGGTTAAGAAAGACTAAGCTAA registered a PBM binding z-score of 0.208.
GCTGGCAGGCCATTTGGGTCACTCAATGACGGGC had a PBM binding z-score of 1.
Sequence TCTTGAAGATCAATAGAGGTTAAGAAAGTGCGCT had a PBM binding z-score of 1.92.
For GCAACGAGGGCAAGTTGATAGCAGAGTTTGATGG, the PBM binding z-score was 0.955.
AGTGAAAGTTCATCTAGGTAACGTAAGATATGCT registered a PBM binding z-score of 4.97.
CGAACTGGGTCAGAACAGGACAGTGAAGGATGAT returned a PBM binding z-score of 0.685.
Consider GGGACGAGGGCAAGTTGATAGCAGAGTTTGATGG, for which the PBM binding z-score is 1.29.
Sequence CGTCCCAGGTCATAGGAGGTCAGTGAAGACAGAT came in with a PBM binding z-score of 6.01.
TGAATGACGTTATAAGATCAGGGAACGTTGCAAA returned a PBM binding z-score of 0.104.
GATACAGGGTCAGCTAGAGGACAGAGTATGGAAA had a PBM binding z-score of 3.75.
GTACCAAGGTGAATAGGTCGTGGATGAGTAGGCG showed a PBM binding z-score of 0.918.
GCTAGTTGGTCAGTAAAAGGTCACATACCGGTCG returned a PBM binding z-score of 3.89.
GGAACGAGGACAAGTTGATAGCAGAGTTTGATGG came in with a PBM binding z-score of 0.0641.
The result for ATCGAAAGGTCGAGGTGAGTTTAGAGAAAGGGAA reads 4.92; that for GCGACTGGGGCAACAGCAGGTTACCATAACTTAA, -0.189; that for CCTCGGAGCACAGAAGGTCAGAGCTGTCCGCTTT, 1.33.
ATCTCTAGGTAAGGCTCAGTTCAGTGAAGAACGC: the PBM binding z-score came out at 0.553.

The values above are taken from the supplement of paper PMC6555819.
